Experimental data published in PubChem BioAssay (NCATS).
Where “and” joins values, the source holds several entries; their conditions need not be identical. Identical values can stand only once. Results filed as inconclusive are left out. Where a call stands in place of a potency, no number is given. For some assays here: Measured potencies and affinities stand elsewhere. Calls of active or inactive are those of the source. For most assays here, calls follow the shape of the dose curve; as a rule, active = well fitted curve in the direction sought with a large enough effect; inconclusive = small, poorly fitted or top-dose-only effect, or another doubt; inactive = no such curve, though single readings can be large; an effect the other way counts as inactive or inconclusive.

Key:
[1] = Ebola virus entry cell assay, ratio channel
[2] = Ebola virus entry reporter assay, green channel fluorescence
[3] = qHTS assay for measurement of the activity of small molecule inhibitors on Zika virus induced Caspase-3 activity in human iPSC derived neural progenitor cells (hNPCs) (AID 1224857); conditions: hNPCs ZIKV-induced caspase-3/7, Caspase-Glo luminescence, 6 h; series mostly up to 45.7 µM; also: nearly all actives have a fitted effect of over 65% in size
How it was run: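 Values are percent inhibition of virus-induced caspase-3/7 signal, scaled between uninfected cells and ZIKV-infected cells. Infection used 2 FFU/cell for 6 h after 1 h compound exposure.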

[4] = qHTS assay for measurement of the activity of small molecule inhibitors on Zika virus induced Caspase-3 activity in human astrocytoma cells (AID 1224859); conditions: SNB-19 ZIKV-induced caspase-3/7, luminescence, 6 h; series mostly up to 45.7 µM
How it was run: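 Compound added 1 h pre-infection; ZIKV 2 FFU/cell on SNB-19 cells, 6 h, 37 C/5% CO2. Caspase-Glo 3/7 luminescence; values as % inhibition of ZIKV-induced caspase activity.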

[5] = qHTS assay to identify small molecule inhibitors of chordoma cells - UCH-1 (AID 1259355); conditions: UCH-1 chordoma viability, CellTiter-Glo, 48 h, combination; series mostly up to 46.1 µM; also: nearly all actives have a fitted effect of over 55% in size
How it was run: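 Cells (800/well) were seeded and left overnight at 37 C, 5% CO2, then treated with drugs at 15 concentrations plus a combination mix of auranofin, camptothecin, doxorubicin, rubitecan and topotecan. Viability after 48hr was read by CellTiter-Glo luminescence.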

[6] = qHTS assay to identify small molecule inhibitors of chordoma cells - UCH-2 (AID 1259356); conditions: UCH-2 chordoma viability, CellTiter-Glo ATP luminescence, 48 h; series mostly up to 46.1 µM
[7] = High-throughput drug toxicity screening in the BPDCN cell line Gen2.2 (AID 1224824; call rule not given here;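 also: cells exposed to compounds for 48 h before reading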); conditions: Gen2.2 BPDCN cells; at 45.8 µM (top of the series)
How it was run: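 Seed 500 exponentially growing Gen2.2 cells/well; add compounds by pin tool; incubate 48 h, 37 °C, 5% CO2; add CellTiter-Glo, 15 min RT; read luminescence. % activity vs DMSO (100%) and bortezomib (0%).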

[8] = High-throughput drug toxicity screening in the BPDCN cell line Cal-1 (AID 1224825; call rule not given here); conditions: Cal-1 BPDCN cell viability, qHTS; at 45.8 µM (top of the series)
How it was run: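 Cal-1 cells, 500 per well in phenol-red-free RPMI with 10% FBS, exposed to compounds for 48 hours at 37C, 5% CO2. Viability read by CellTiter-Glo luminescence; percent activity normalized to DMSO (100%) and 9.2 uM bortezomib final (0%).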

[9] = qHTS Screen of the MIPE 4.0 Collection Against Ewings Sarcoma (TC71) (AID 1259253); conditions: TC71 Ewing sarcoma viability, CellTiter-Glo, 48 h; series mostly up to 45.8 µM; also: nearly all actives have a fitted effect of over 40% in size
How it was run: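 Dose series incubated 48 h with cells in RPMI plus 5% FBS, glutamine and penicillin/streptomycin; cell viability then quantified via CellTiter-Glo.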

[10] = P-glycoprotein substrates identified in KB-8-5-11 adenocarcinoma cell line, qHTS therapeutic library screen (AID 1346987); conditions: KB-8-5-11 (P-gp overexpressing) viability, CellTiter-Glo, 72 h; series mostly up to 44.5 µM; also: nearly all actives have a fitted effect of over 65% in size; also: potency is read from the fitted curve at half-maximal effect
How it was run: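 KB-8-5-11: colchicine-selected sub-line of KB-3-1 over-expressing P-gp; assay medium lacked colchicine. 72 h drug exposure at 37 degree C, CellTiter-Glo.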

[11] = biological target: Atrial natriuretic peptide receptor 1 (Homo sapiens) (UniProt P16066); experiment: Natriuretic polypeptide receptor (hNpr1) antagonism - Pilot screen (AID 1347049; calls by dose curve;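 also: agonist-evoked cGMP luminescence read 20 min after hNppA addition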); conditions: hNpr1 cells, antagonist mode cGMP read-out; series mostly up to 57.5 µM
How it was run: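 HEK293 cells expressing hNpr1 and GloSensor cGMP luciferase, 1500/well, loaded with 2% GloSensor reagent 2 h, compound 30 min at room temperature; luminescence read before and 20 min after 0.1 nM hNppA stimulation.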

[12] = P-glycoprotein substrates identified in KB-3-1 adenocarcinoma cell line, qHTS therapeutic library screen (AID 1346986); conditions: KB-3-1 parental cells viability, CellTiter-Glo, 72 h; series mostly up to 44.5 µM; also: nearly all actives have a fitted effect of over 60% in size
How it was run: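 Compounds were tested in dose-response against KB-3-1 and KB-8-5-11 cells at 37 degree C for 72 h, and viability was measured by luminescence. AC50 values came from curve fitting with class-based activity calls.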

Atrial natriuretic peptide receptor 1 (Homo sapiens), sequence (P16066 whole entry, looked up): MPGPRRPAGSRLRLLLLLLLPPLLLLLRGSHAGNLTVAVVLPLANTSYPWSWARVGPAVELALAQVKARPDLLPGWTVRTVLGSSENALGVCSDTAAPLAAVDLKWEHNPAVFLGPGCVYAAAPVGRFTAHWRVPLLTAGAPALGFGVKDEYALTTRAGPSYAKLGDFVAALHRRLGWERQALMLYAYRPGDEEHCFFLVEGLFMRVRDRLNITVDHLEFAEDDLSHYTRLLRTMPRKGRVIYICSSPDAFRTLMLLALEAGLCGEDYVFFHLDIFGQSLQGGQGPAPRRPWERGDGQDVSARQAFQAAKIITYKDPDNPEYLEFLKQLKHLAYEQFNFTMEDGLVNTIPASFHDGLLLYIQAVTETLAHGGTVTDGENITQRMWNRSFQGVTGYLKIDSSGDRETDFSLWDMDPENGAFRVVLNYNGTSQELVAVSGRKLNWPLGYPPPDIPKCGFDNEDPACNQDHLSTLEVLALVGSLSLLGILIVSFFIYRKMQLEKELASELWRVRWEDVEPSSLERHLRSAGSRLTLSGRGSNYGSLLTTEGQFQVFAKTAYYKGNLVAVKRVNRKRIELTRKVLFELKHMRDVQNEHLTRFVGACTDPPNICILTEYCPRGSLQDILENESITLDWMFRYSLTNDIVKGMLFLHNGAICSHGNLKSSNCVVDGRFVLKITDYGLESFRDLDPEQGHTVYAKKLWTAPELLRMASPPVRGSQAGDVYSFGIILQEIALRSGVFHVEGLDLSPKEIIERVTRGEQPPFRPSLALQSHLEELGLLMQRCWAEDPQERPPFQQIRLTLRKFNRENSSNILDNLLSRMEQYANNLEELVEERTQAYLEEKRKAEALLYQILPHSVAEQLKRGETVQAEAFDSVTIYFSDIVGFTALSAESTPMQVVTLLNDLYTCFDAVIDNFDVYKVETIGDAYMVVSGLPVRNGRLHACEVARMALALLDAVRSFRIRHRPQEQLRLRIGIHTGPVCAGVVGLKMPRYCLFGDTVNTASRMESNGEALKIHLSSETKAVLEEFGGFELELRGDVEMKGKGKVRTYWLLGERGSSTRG

CN(Cc1cnc2nc(N)nc(N)c2n1)c1ccc(C(=O)N[C@@H](CCC(=O)O)C(=O)O)cc1
outcome [1]: inactive

C[C@]12CC[C@H]3[C@@H](CCC4=CC(=O)CC[C@@H]43)[C@@H]1CC[C@@H]2OC(=O)CCc1ccccc1
outcome [2]: inactive | outcome [1]: inactive | Potency [3]: inactive | outcome [4]: inactive

C[N+]1(C)CCC(OC(=O)C(O)(c2ccccc2)C2CCCC2)C1 (centres undefined)
outcome [1]: inactive

CC(=O)[C@]1(O)Cc2c(O)c3c(c(O)c2[C@@H](O[C@H]2C[C@H](N)[C@H](O)[C@H](C)O2)C1)C(=O)c1ccccc1C3=O
outcome [1]: inactive

CN(CCOc1ccc(NS(C)(=O)=O)cc1)CCc1ccc(NS(C)(=O)=O)cc1
outcome [1]: inactive

Cc1ccc(-c2nc3ccc(C)cn3c2CC(=O)N(C)C)cc1
outcome [2]: inactive | outcome [1]: inactive | Potency [3]: inactive | outcome [4]: inactive | Potency [5]: inactive | Potency [6]: inactive

COc1cc2c(cc1OC)[C@@H]1CC(=O)[C@@H](CC(C)C)CN1CC2
outcome [1]: inactive

COc1ccc(C(CN(C)C)C2(O)CCCCC2)cc1 (centres undefined)
outcome [2]: inactive | outcome [1]: inactive | cell viability, % of control (lower = more cytotoxic) [7]: 171% | viability (% of control) [8]: 107% | Potency [3]: inactive | outcome [4]: inactive | Potency [9]: inactive | Potency [5]: inactive | Potency [6]: inactive | Potency [10]: inactive | Potency [11]: inactive

CCC1C(=O)OCC1Cc1cncn1C (centres undefined)
outcome [2]: inactive | outcome [1]: inactive | Potency [3]: inactive

CCCN[C@H]1CCc2nc(N)sc2C1
outcome [1]: inactive

O=C1CCc2ccc(OCCCCN3CCN(c4cccc(Cl)c4Cl)CC3)cc2N1
AC50 [1]: 14.1 µM (active)

COc1cc2nc(N3CCN(C(=O)c4ccco4)CC3)nc(N)c2cc1OC
AC50 [1]: 12.6 µM (active)

NC(=O)C(c1ccccc1)(c1ccccc1)[C@@H]1CCN(CCc2ccc3c(c2)CCO3)C1
outcome [1]: inactive

CCCN1C[C@H](CSC)C[C@@H]2c3cccc4[nH]cc(c34)C[C@H]21
outcome [1]: inactive

CCN(CC)CCN1C(=O)CN=C(c2ccccc2F)c2cc(Cl)ccc21
outcome [2]: inactive | outcome [1]: inactive | Potency [3]: inactive | outcome [4]: inactive | Potency [5]: inactive | Potency [6]: inactive

CC1(C)S[C@@H]2[C@H](NC(=O)Cc3ccccc3)C(=O)N2[C@H]1C(=O)O (tested in a mixture with another compound)
outcome [1]: inactive

CCC(COC(=O)c1cc(OC)c(OC)c(OC)c1)(c1ccccc1)N(C)C (centres undefined)
outcome [2]: inactive | outcome [1]: inactive | Potency [3]: inactive | outcome [4]: inactive | Potency [5]: inactive | Potency [6]: inactive

C[C@]12C/C(=C/O)C(=O)C[C@@H]1CC[C@@H]1[C@@H]2CC[C@@]2(C)[C@H]1CC[C@]2(C)O
outcome [2]: inactive | outcome [1]: inactive | Potency [3]: inactive | outcome [4]: inactive | Potency [5]: inactive | Potency [6]: inactive

CNCCCC1c2ccccc2C=Cc2ccccc21
AC50 [1]: 8.91 µM (active)

N[C@@H]1C[C@H]1c1ccccc1
outcome [2]: inactive | outcome [1]: inactive | Potency [3]: inactive | outcome [4]: inactive | Potency [5]: inactive | Potency [6]: inactive | Potency [10]: inactive

CC1OC(C)OC(C)O1 (centres undefined)
outcome [2]: inactive | outcome [1]: inactive | Potency [3]: inactive | outcome [4]: inactive | Potency [5]: inactive | Potency [6]: inactive

O=C(c1ccc(OCCN2CCCCC2)cc1)c1c(-c2ccc(O)cc2)sc2cc(O)ccc12
AC50 [1]: 5.01 µM (active)

O=c1n(CCCN2CCN(c3cccc(Cl)c3)CC2)nc2ccccn12
outcome [1]: inactive

Cc1cccc(Nc2ccncc2S(=O)(=O)NC(=O)NC(C)C)c1
outcome [1]: inactive

CC(CN(C)C)CN1c2ccccc2CCc2ccccc21 (centres undefined)
AC50 [1]: 14.1 µM (active)

CN(C)c1nc(N(C)C)nc(N(C)C)n1
outcome [1]: inactive

CCCN(CCc1cccs1)[C@H]1CCc2c(O)cccc2C1
AC50 [1]: 15.8 µM (active)

CN1CCN(CCCN2c3ccccc3Sc3ccc(Cl)cc32)CC1
AC50 [1]: 14.1 µM (active)

CCOC(=O)C1(c2ccccc2)CCN(CCC(C#N)(c2ccccc2)c2ccccc2)CC1
outcome [2]: inactive | AC50 [1]: 14.1 µM (active) | Potency [3]: inactive | outcome [4]: inactive | Potency [5]: inactive | Potency [6]: inactive | Potency [10]: 9.2 µM (active) and 15.8 µM (active)

CCN(CC)CCNC(=O)c1c(C)[nH]c(/C=C2\C(=O)Nc3ccc(F)cc32)c1C
AC50 [1]: 3.16 µM (active)

CC(=O)CCCCn1c(=O)c2c(ncn2C)n(C)c1=O
outcome [1]: inactive

CCCCCOC(=O)Nc1nc(=O)n([C@@H]2O[C@H](C)[C@@H](O)[C@H]2O)cc1F
outcome [1]: inactive

C=C1CC[C@@]2(O)[C@H]3Cc4ccc(O)c5c4[C@@]2(CCN3CC2CC2)[C@H]1O5
outcome [2]: inactive | outcome [1]: inactive | Potency [3]: inactive | outcome [4]: inactive | Potency [5]: inactive | Potency [6]: inactive

C=C(CC)C(=O)c1ccc(OCC(=O)O)c(Cl)c1Cl
outcome [1]: inactive

CCN(CC)C(=S)SSC(=S)N(CC)CC
outcome [1]: inactive

O=C(O)P(=O)(O)O
outcome [2]: inactive | outcome [1]: inactive | Potency [12]: inactive | Potency [10]: inactive

NCC(CC(=O)O)c1ccc(Cl)cc1 (centres undefined)
outcome [2]: inactive | outcome [1]: inactive | Potency [3]: inactive | outcome [4]: inactive | Potency [5]: inactive | Potency [6]: inactive | Potency [10]: inactive | Potency [11]: inactive
